In PubChem BioAssay AID1259373 (The Scripps Research Institute Molecular Screening Center, 2018):
The list shows a part of the results. The source made the active and inactive calls. The rule behind the calls is not given here.

Assay: signal-interfering artefacts in bead proximity readout – biochemical, AlphaScreen, HTS, counter-screen, dose response (AID 1259373)
Details: AlphaScreen optical interference counterscreen, cell-free

| SMILES | IC50 |
| --- | --- |
| COc1ccc2c(c1)CC(C(=O)Nc1ccc(-c3cn[nH]c3)cc1OCC(N)=O)CO2 (centres undefined) | > 6.48 µM (inactive) |
| O=C(Cc1cccs1)N/N=C\C=C\c1ccco1 | > 6.48 µM (inactive) |
| COc1cc(N2CCOCC2)ccc1Nc1cc(Nc2ccccc2-n2cccn2)c(C(F)(F)F)cn1 | > 6.48 µM (inactive) |
| C/C(N)=C(/C#N)C(=O)COC(=O)c1c2c(nc3ccccc13)/C(=C/c1ccco1)CC2 | > 6.27 µM (inactive) |
| CCOc1ccccc1N1CCN(Cc2cc(OC)c(O)c([N+](=O)[O-])c2)CC1 | > 6.48 µM (inactive) |
| CCc1ccc(NC(=O)CS(=O)CC(=O)NCCCc2ccccc2)cc1 (centres undefined) | > 6.48 µM (inactive) |
| CC[C@@H]1NC(=O)[C@H]2CN(C(=O)NCc3ccccc3)CCN2C1=O | > 6.48 µM (inactive) |
| Cc1ccc(NC(=O)COC(=O)CCC(=O)Nc2sc3c(c2C(N)=O)CCC3)cc1F | > 6.95 µM (inactive) |
| COc1ccc2c(c1)CC(C(=O)Nc1ccc(-c3cn[nH]c3)cc1OCc1ccccc1)CO2 (centres undefined) | > 6.48 µM (inactive) |
| O=C(Nc1ccc(-c2ccncc2)c(C(F)(F)F)c1)C1COc2ccccc2O1 (centres undefined) | > 6.48 µM (inactive) |
| c1cc2c(cc1CNc1nc(Nc3ccc(N4CCOCC4)cc3)c3ncn(C4CCCCC4)c3n1)OCO2 | > 6.62 µM (inactive) |
| C[C@@H](OCc1ccccc1)[C@@H]1NC(=O)[C@H]2CN(C(=O)Nc3cccc(F)c3)CCN2C1=O | > 6.48 µM (inactive) |
| COc1ccc2c(c1)CC(c1nc(Nc3ccc4cnccc4c3)c3ccccc3n1)CO2 (centres undefined) | > 6.48 µM (inactive) |
| NC(=O)COC(=O)/C=C/c1ccc(I)o1 | > 7.27 µM (inactive) |
